A short description of test [1]: NCI Yeast Anticancer Drug Screen. Data for the rad50 strain (AID 155).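 Further: 0% = growth of vehicle-only cultures of the same strain.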 As to conditions: S. cerevisiae rad50 strain growth inhibition; at 50.0 µM; active compounds read high. An outline of the steps: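 Vehicle-treated cultures provide the reference for the growth inhibition reported for compound-exposed, repair-deficient yeast.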
Test [2] can be described thus: NCI Yeast Anticancer Drug Screen. Data for the mec2-1 strain (AID 157). As to conditions: S. cerevisiae mec2-1 strain, at 50.0 µM, active compounds read high. An outline of the steps:
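Cells of the genetically defined mec2-1 yeast strain are incubated with test compound. Inhibition of growth is calculated against vehicle-treated controls.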

Test [3] is described as follows: NCI Yeast Anticancer Drug Screen. Data for the sgs1 mgt1 strain (AID 161).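 Further: 0% = growth of cultures given vehicle only.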 Particulars: S. cerevisiae sgs1 mgt1 strain, at 50.0 µM, active compounds read high. An outline of the steps: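 Read-out: growth inhibition vs vehicle controls. Cells: mutant yeast strain deficient in DNA damage repair.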
Test [4] is described as follows: NCI Yeast Anticancer Drug Screen. Data for the cln2 rad14 strain (AID 165).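 Further: 0% = growth equal to vehicle treated cultures.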 As to conditions: S. cerevisiae cln2 rad14 strain, at 50.0 µM, active compounds read high. An outline of the steps: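 The screen exposed genetically defined yeast (cln2 rad14) to test compounds and scored growth inhibition relative to vehicle-treated controls.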
Test [5] can be described thus: NCI Yeast Anticancer Drug Screen. Data for the bub3 strain (AID 167). Particulars: S. cerevisiae bub3 mutant strain, at 50.0 µM, active compounds read high. An outline of the steps: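 Mutant yeast screening strain plus compound; vehicle-treated cultures serve as the 0% inhibition reference.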
Test [6] in a line: NCI Yeast Anticancer Drug Screen. Data for the mlh1 rad18 strain (AID 175). As to conditions: S. cerevisiae mlh1 rad18 strain growth inhibition; at 50.0 µM; active compounds read high. An outline of the steps: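 Compound-treated yeast growth, normalised to vehicle controls. Strain bears defined DNA repair mutations.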

The panel holds about 79,000 compounds, 15% with a hit somewhere; the sample as a whole holds those more often. A number with no mark means an inactive call. The source made the active and inactive calls. No stated cut-off is given here; in the data, active means growth inhibition above about 70%; inactive means the rest.

On to `NS(=O)(=O)c1cc(C(=O)O)c(O)c2ccccc12`, for which the growth inhibition is 9.85% in test [1]; 3.3% in test [2]; 1.15% in test [3]; -23.8% in test [4]; 6.6% in test [5]; 15.6% in test [6].

Take `O=C(OCc1c(-c2ccccc2)nn(-c2ccccc2)c1COC(=O)Oc1ccccc1)Oc1ccccc1`: the growth inhibition in test [1] was -2.8%; in test [2], -14.6%; in test [3], -11.8%; in test [4], 17.8%; in test [5], -11.2%; in test [6], 10.2%.

Consider `C=C1C(=O)O[C@@H]2[C@H]3O[C@]3(C)CCC=C(C)CC[C@@H]12`, for which the growth inhibition in test [1] is -2.7%; in test [2], -7.05%; in test [3] it was 2.15%; in test [4], 9.05%; in test [5], -11.8%; in test [6] it was -6.75%.

For `NNC(=O)Cc1ccc2ccccc2c1`, the growth inhibition in test [1] was 12.3%; in test [2], -32.1%; in test [3] it was 4.45%; in test [4] it was -7.05%; in test [5], 4.6%; in test [6] it was 12%.

Take `CN(CC(=O)O)C(=N)N`: the growth inhibition was -8.3% in test [1]; -11.8% in test [2]; -19.9% in test [3]; -2.75% in test [4]; -24.6% in test [5]; -9.2% in test [6].

On to `CC(C)(C)OC(=O)C(C1NC2C(=O)OCC2(CO)S1)N1C(=O)c2ccccc2C1=O` (stereo unspecified), for which the growth inhibition was 38.6% in test [1]; -1.65% in test [2]; 25.9% in test [3]; -6.35% in test [4]; -1.75% in test [5]; 12.5% in test [6].

Turning to `O=C(O)C1(O)CC(O)C(O)C(O)C1` (stereo unspecified), the growth inhibition in test [1] was 5.25%; in test [2] it was -7.05%; in test [3], -0.25%; in test [4], -13.8%; in test [5] it was 8.55%; in test [6] it was -0.8%.

Turning to `N#CC(c1ccccc1)N1CCCN(C(C#N)c2ccccc2)C1c1ccccc1O` (stereo unspecified), the growth inhibition in test [1] is 31.4%; in test [2], -8.65%; in test [3], -6.85%; in test [4], 17.9%; in test [5] it was 18.4%; in test [6], 13.2%.

For `COc1ccc(NC(=O)CC(=O)n2nc(-c3ccccc3)c(N=Nc3ccccc3C)c2-c2ccccc2)cc1`, the growth inhibition in test [1] is -1.5%; in test [2] it was -2.1%; in test [3], -0.8%; in test [4], 7.8%; in test [5], 21.1%; in test [6], 6.65%.

On to `CCOC(=O)CC1OCCO1`, for which the growth inhibition in test [1] was 7.65%; in test [2] it was -3.35%; in test [3] it was -24.7%; in test [4] it was 5.25%; in test [5] it was 2.4%; in test [6], -5.15%.

Consider `CO[C@H]1C[C@H]2[C@@H]3CCC4=CC(=O)C=C[C@]4(C)[C@@]3(F)[C@@H](O)C[C@]2(C)[C@@]1(O)C(=O)COC(C)=O`, for which the growth inhibition in test [1] is 6.55%; in test [2], -0.35%; in test [3], 22.8%; in test [4], 33.2%; in test [5], 1.05%; in test [6], -6.55%.

In the case of `O=[N+]([O-])c1cccc(S/N=C/c2ccccc2)c1`, the growth inhibition is 98.8% (active) in test [1]; 98.4% (active) in test [2]; 99% (active) in test [3]; 92.3% (active) in test [4]; 98.5% (active) in test [5]; 98.8% (active) in test [6].

`C/C(Nc1ccc(F)cc1)=C1/CCOC1=O`: the growth inhibition is 9.8% in test [1]; -17.9% in test [2]; -1.5% in test [3]; -43.5% in test [4]; 13.8% in test [5]; -11.5% in test [6].

For the compound `O=S(=O)(O)CCCCBr`, the growth inhibition in test [1] was 3.6%; in test [2], -31.4%; in test [3], 16.8%; in test [4], -5%; in test [5], -3%; in test [6], 13.5%.

Take `CN(C)c1ccc(N=Nc2cccc3ncccc23)cc1`: the growth inhibition was 2.1% in test [1]; 26.6% in test [2]; 67.5% in test [3]; 31.1% in test [4]; 65.5% in test [5]; 66% in test [6].

As to `Cc1cc(-n2cnc3c(N(CCO)CCO)ncnc32)ccc1[N+](=O)[O-]`, the growth inhibition was 10.1% in test [1]; -8.5% in test [2]; -3.95% in test [3]; -1.9% in test [4]; 0.5% in test [5]; -5.8% in test [6].

With `Cc1ccc(-c2c(C#N)c(-c3ccc(Cl)cc3)c(C#N)c(=O)n2NS(=O)(=O)c2ccc(C)cc2)cc1`, the growth inhibition is 20.9% in test [1]; 19.8% in test [2]; 30.4% in test [3]; 44.6% in test [4]; 15.7% in test [5]; 13.2% in test [6].

Turning to `CCOC(=O)c1[nH]c(CC(=O)O)c(C(=O)O)c1C`, the growth inhibition in test [1] was 15.7%; in test [2], 26.4%; in test [3], 24.4%; in test [4], 0.4%; in test [5], 16.4%; in test [6], 15.2%.

Turning to `CCNC(=O)c1ccc(Cl)cc1`, the growth inhibition was 19.9% in test [1]; -2.25% in test [2]; 8.55% in test [3]; 0.65% in test [4]; -6.15% in test [5]; 0.45% in test [6].

For `CCc1cccc(CC)c1Nc1nc(-c2ccccc2-c2ccccc2)cs1`, the growth inhibition in test [1] is -29.1%; in test [2], -4.4%; in test [3], -7.05%; in test [4], -99.2%; in test [5] it was -20.9%; in test [6] it was -39.9%.

Take `CN(C)C1CS(=O)(=O)C1c1ccccc1` (stereo unspecified): the growth inhibition in test [1] was 19.6%; in test [2], 9%; in test [3] it was 7.1%; in test [4], -19.5%; in test [5], 8.3%; in test [6], 1.45%.

For the origin of these results see PubChem BioAssay (NCI).
